Reference: the supplement of paper PMC10849652
Of roughly 7,900 targets only a part is listed; those with a hit were picked by preference. About 0.6% of all pairs of compound and target were hits. Values without a mark were called inactive.

Experiments:
Assay in all cases: log2 fold change, soluble protein after heating vs DMSO (PISA); higher = thermal stabilisation; K562 cells, 10 uM, 30 min; active = over 0.2 and 3.5 SD of the protein, either way, in both replicates (recomputed)
[1] = compound: C1=CC=C(C=C1)[C@H](COC2=CC3=C(C=C2)NC(=O)N3)NC(=O)C4=CC=CN(C4=O)CC5=CC(=C(C=C5)F)F
Method in brief: (§1)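 Quantification of soluble protein used TMTpro 16plex LC-MS/MS, with channel sums equalised. Samples were the supernatant after 21,000xg for 90 min of pooled aliquots from K562 cells (2×10^6 cells/mL) treated with 10 μM compound for 30 min, heated for 3 min over 48°C-58°C, and extracted in PBS with 0.5% NP-40 at 4°C. Values, from duplicates, describe thermal stability against control samples on a log2 fold-change scale.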

[2] = compound: CC1=C(SC2=C1C(=N[C@H](C3=NN=C(N32)C)CC(=O)N)C4=CC=C(C=C4)Cl)C
Method in brief: as §1

[3] = compound: CC1=C2C(=CC=C1)N=C(N(C2=O)C3=CC=CC=C3C)CN4C=NC5=C(N=CN=C54)N
Method in brief: as §1

[4] = compound: Cc1sc2c(c1C)C(c1ccc(Cl)cc1)=N[C@@H](CC(=O)OC(C)(C)C)c1nnc(C)n1-2
Method in brief: as §1

[5] = compound: c1ccc([C@@H]2C[C@H]2NC2CCNCC2)cc1
Method in brief: as §1

Sequence of UniProt Q9UMY4 (Q9UMY4 whole entry, looked up): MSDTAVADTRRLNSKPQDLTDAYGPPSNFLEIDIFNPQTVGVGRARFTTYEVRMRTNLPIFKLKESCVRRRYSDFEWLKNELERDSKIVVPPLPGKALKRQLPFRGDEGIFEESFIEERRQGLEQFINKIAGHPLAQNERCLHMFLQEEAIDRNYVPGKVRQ
Sequence of UniProt O94901 (O94901 whole entry, looked up): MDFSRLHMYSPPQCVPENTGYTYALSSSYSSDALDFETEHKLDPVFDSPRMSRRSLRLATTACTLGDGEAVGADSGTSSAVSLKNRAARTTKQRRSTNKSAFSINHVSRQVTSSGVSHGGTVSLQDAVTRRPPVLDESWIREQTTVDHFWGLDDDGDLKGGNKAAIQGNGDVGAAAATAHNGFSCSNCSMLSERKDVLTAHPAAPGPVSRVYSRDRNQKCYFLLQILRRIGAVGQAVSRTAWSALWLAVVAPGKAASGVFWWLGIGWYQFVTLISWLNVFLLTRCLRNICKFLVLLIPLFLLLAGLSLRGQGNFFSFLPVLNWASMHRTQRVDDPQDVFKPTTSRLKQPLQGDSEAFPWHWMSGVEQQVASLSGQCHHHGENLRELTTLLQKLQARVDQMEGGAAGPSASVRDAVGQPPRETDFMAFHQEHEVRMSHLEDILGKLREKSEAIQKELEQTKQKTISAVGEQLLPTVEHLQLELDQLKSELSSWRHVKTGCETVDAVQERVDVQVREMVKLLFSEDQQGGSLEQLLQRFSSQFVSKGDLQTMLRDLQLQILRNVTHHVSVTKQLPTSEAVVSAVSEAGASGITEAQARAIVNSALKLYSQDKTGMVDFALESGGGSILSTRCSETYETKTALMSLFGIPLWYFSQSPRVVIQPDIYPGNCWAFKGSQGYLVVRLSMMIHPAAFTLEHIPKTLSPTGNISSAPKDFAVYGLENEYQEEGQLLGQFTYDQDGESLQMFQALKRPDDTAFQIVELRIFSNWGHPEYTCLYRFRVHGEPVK
Sequence of UniProt Q01082 (Q01082 whole entry, looked up): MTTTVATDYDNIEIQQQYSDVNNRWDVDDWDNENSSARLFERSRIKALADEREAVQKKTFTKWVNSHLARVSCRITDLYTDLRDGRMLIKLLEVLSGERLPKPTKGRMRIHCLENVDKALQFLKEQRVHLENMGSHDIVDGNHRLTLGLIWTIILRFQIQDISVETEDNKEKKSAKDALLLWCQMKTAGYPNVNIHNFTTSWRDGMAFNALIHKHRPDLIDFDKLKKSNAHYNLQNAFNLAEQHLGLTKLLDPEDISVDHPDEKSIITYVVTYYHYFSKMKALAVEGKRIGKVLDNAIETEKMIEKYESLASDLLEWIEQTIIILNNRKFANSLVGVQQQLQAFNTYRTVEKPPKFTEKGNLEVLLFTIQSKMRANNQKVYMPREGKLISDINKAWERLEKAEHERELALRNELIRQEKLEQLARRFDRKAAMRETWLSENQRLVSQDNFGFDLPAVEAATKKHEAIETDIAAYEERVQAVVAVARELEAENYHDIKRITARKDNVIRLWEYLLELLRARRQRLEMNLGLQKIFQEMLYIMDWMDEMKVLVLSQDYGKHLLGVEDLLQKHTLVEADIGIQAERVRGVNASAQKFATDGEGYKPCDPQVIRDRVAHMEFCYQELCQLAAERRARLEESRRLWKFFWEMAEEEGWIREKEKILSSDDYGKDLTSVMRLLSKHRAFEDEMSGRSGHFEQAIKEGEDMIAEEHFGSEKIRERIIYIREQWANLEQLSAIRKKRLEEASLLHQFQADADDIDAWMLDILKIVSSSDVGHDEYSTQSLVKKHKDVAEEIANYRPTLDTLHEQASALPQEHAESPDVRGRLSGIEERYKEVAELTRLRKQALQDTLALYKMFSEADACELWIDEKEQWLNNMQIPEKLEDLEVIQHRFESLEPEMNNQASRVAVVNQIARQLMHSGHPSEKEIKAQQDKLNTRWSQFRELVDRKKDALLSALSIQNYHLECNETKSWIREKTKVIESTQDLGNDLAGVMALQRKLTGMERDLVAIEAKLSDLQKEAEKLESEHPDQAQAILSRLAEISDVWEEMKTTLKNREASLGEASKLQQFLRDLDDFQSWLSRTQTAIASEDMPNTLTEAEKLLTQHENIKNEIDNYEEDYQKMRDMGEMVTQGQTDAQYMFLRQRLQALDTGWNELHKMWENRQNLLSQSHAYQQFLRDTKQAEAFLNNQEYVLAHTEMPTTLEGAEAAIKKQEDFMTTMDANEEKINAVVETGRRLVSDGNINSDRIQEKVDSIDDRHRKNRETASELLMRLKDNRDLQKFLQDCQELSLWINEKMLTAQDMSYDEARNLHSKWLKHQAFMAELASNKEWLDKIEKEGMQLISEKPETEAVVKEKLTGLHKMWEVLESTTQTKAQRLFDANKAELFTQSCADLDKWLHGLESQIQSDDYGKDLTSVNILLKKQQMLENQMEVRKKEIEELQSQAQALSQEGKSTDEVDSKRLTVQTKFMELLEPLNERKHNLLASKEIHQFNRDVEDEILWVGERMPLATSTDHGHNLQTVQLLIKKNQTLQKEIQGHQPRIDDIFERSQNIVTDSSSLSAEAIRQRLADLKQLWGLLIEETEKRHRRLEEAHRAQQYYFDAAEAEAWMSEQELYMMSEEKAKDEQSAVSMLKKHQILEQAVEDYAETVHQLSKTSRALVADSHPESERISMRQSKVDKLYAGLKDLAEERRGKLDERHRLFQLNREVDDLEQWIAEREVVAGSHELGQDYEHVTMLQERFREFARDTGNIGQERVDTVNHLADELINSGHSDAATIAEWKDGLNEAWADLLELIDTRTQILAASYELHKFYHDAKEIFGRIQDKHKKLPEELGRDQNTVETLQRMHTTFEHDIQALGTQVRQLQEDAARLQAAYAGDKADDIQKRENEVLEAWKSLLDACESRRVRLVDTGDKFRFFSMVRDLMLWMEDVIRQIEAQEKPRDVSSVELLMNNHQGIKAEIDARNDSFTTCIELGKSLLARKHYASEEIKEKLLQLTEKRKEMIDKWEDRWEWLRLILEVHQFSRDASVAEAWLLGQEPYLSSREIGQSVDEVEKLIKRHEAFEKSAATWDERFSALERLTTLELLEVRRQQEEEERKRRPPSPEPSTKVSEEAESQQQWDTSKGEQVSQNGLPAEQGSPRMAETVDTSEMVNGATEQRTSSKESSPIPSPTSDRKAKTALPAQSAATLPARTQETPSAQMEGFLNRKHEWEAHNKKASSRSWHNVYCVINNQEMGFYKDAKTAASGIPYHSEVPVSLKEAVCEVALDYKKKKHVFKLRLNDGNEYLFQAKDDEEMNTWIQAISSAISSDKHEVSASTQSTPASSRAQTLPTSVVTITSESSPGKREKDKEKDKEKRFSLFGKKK
Sequence of UniProt P51532 (P51532 whole entry, looked up): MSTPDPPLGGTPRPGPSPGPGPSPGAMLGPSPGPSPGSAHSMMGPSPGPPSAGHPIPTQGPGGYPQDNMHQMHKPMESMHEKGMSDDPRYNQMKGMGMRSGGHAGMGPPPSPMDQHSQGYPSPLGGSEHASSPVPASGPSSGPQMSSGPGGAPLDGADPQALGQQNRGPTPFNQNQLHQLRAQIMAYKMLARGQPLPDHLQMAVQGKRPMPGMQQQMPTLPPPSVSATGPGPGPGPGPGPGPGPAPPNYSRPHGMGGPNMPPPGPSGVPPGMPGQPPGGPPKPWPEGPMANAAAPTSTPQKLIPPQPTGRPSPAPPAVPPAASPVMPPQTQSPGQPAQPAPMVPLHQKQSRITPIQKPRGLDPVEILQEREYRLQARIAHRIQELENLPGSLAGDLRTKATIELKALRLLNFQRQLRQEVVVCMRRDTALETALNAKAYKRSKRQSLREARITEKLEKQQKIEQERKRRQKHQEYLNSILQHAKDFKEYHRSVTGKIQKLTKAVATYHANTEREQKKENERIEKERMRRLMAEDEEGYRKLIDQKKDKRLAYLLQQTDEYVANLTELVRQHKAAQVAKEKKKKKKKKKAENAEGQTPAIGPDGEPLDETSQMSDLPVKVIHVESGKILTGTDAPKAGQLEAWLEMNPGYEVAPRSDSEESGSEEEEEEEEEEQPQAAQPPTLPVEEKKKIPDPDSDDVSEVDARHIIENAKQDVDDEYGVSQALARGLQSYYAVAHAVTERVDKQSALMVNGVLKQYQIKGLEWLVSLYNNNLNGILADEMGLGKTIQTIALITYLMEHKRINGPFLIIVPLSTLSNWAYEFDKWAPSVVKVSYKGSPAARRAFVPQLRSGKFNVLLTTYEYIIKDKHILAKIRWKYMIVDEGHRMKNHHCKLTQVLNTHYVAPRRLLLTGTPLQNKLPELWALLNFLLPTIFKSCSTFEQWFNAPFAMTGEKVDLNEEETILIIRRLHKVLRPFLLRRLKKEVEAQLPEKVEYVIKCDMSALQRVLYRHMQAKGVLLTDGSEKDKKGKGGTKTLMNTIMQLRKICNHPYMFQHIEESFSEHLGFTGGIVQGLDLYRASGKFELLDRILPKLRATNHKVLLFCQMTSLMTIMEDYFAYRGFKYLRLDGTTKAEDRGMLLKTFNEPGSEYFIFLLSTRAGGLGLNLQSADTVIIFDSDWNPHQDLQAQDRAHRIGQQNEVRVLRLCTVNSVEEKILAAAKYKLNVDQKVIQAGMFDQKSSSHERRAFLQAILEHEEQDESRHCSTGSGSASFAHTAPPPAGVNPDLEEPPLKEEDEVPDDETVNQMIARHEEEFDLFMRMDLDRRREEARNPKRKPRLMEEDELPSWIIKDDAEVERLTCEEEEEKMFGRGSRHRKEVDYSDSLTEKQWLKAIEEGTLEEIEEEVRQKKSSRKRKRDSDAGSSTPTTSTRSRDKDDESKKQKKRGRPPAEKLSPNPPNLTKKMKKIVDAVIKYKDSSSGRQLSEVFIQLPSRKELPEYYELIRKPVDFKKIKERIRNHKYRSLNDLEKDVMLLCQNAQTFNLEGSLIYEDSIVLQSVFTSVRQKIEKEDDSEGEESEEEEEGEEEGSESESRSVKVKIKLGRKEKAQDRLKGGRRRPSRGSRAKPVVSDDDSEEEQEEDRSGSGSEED
Sequence of UniProt Q9BYN0 (Q9BYN0 whole entry, looked up): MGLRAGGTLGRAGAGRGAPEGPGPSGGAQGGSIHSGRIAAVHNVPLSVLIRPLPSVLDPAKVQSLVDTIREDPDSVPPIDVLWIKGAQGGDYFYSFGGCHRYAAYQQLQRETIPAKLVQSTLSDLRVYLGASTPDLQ

| Target | log2 fold change [1] | log2 fold change [2] | log2 fold change [3] | log2 fold change [4] | log2 fold change [5] |
| --- | --- | --- | --- | --- | --- |
| SNX12 isoform 1 (UniProt Q9UMY4) | 0.016 | -0.009 | 0.095 | 0.026 | 0.02 |
| SLC29A3 (UniProt Q9BZD2) | 0.036 | 0.033 | 0.044 | -0.352 | 0.139 |
| SORT1 (UniProt Q99523) | 0.029 | -0.01 | -0.03 | 0.027 | 0.009 |
| TM9SF2 (UniProt Q99805) | 0.018 | 0.035 | 0.054 | -0.044 | -0.028 |
| TK1 (UniProt P04183) | 0.002 | -0.008 | -0.011 | -0.019 | 0.008 |
| TFB2M (UniProt Q9H5Q4) | -0.019 | 0.035 | 0.103 | -0.019 | -0.022 |
| TK1 (UniProt K7ERV3) | 0.038 | 0.091 | 0.083 | 0.029 | 0.015 |
| TBC1D9B (UniProt Q66K14) | -0.025 | 0.093 | 0.042 | 0.02 | -0.062 |
| TGFBRAP1 (UniProt Q8WUH2) | -0.021 | 0.03 | 0.075 | -0.105 | -0.004 |
| TACC2 (UniProt O95359) | -0.031 | -0.03 | 0.166 | 0.011 | 0.05 |
| SPTBN4 (UniProt Q9H254) | -0.058 | -0.083 | 0.148 | 0.014 | -0.001 |
| SLC7A6OS (UniProt Q96CW6) | -0.026 | -0.043 | 0.03 | 0.012 | 0.032 |
| TBP (UniProt P20226) | 0.016 | 0.314 | -0.158 | 0.144 | 0.07 |
| TM7SF3 (UniProt Q9NS93) | -0.058 | 0.104 | – | -0.037 | 0.196 |
| SRSF9 (UniProt Q13242) | 0.045 | -0.452 | -0.38 | – | 0.041 |
| SLC46A1 (UniProt Q96NT5) | – | -0.09 | 0.075 | 0.024 | 0.256 |
| TC2N (UniProt Q8N9U0) | – | – | 0.053 | 0.08 | – |
| STK39 (UniProt Q9UEW8) | -0.105 | -0.015 | 0.034 | -0.026 | -0.029 |
| SMPD4 isoform 2 (UniProt Q9NXE4) | -0.25 | -0.029 | -0.048 | -0.061 | -0.097 |
| SMARCA4 (UniProt P51532) | 0.073 | -0.023 | 0.244 | – | -0.027 |
| SLC25A42 (UniProt Q86VD7) | 0.073 | 0.051 | -0.019 | -0.005 | 0.003 |
| TAF6L (UniProt Q9Y6J9) | – | -0.209 | – | 0.048 | 0.073 |
| SMARCB1 (UniProt Q12824) | – | 0.057 | -0.041 | 0.015 | 0.18 |
| SSBP4 (UniProt U3KPY3) | – | – | 0 | – | – |
| SURF2 (UniProt Q15527) | 0.056 | -0.018 | 0.033 | -0.047 | -0.044 |
| TBC1D20 isoform 3 (UniProt Q96BZ9) | 0.017 | 0.069 | -0.021 | – | -0.403 (active) |

| Target | log2 fold change [1] | log2 fold change [2] | log2 fold change [3] | log2 fold change [4] | log2 fold change [5] |
| --- | --- | --- | --- | --- | --- |
| SSBP4 (UniProt Q9BWG4) | 0.086 | – | – | 0.037 | – |
| THAP9 (UniProt Q9H5L6) | 0.093 | 0.167 | – | – | -0.046 |
| SLC39A1 (UniProt Q9NY26) | – | -0.156 | – | – | 0.053 |
| TAOK2 (UniProt Q9UL54) | – | – | – | 0.026 | – |
| SMPD4 isoform 4 (UniProt Q9NXE4) | -0.094 | 0.031 | 0.043 | -0.034 | -0.104 |
| TM7SF2 (UniProt O76062) | – | 0.182 | -0.129 | – | 0.159 |
| SLC8B1 (UniProt Q6J4K2) | 0.094 | 0.178 | 0.019 | – | -0.049 |
| SMCHD1 (UniProt A6NHR9) | 0.129 | 0.141 | 0.063 | 0.01 | 0.036 |
| SSB (UniProt E7ERC4) | – | – | 0.188 | – | – |
| TANGO6 (UniProt Q9C0B7) | -0.139 | 0.052 | – | 0.018 | -0.086 |
| SLC35B4 (UniProt Q969S0) | 0.061 | – | -0.069 | -0.137 | – |
| SRXN1 (UniProt Q9BYN0) | -0.02 | 0.086 | 0.117 | -0.05 | 0.086 |
| SNX2 isoform 2 (UniProt O60749) | 0.092 | 0.217 | 0.094 | – | 0.066 |
| TDP1 (UniProt Q9NUW8) | – | 0.068 | – | – | 0.054 |
| TCOF1 isoform 3 (UniProt Q13428) | – | – | – | -0.093 | – |
| SLC9A6 isoform 3 (UniProt Q92581) | -0.057 | 0.003 | – | -0.005 | 0.089 |
| SNRNP27 (UniProt Q8WVK2) | 0.027 | -0.058 | 0.021 | 0.023 | 0.044 |
| TMBIM1 (UniProt Q969X1) | 0.024 | 0.206 | 0.242 | -0.005 | 0.193 |
| SPTBN1 (UniProt Q01082) | -0.002 | -0.033 | 0.078 | 0.027 | 0.013 |
| SMAD2 (UniProt Q15796) | -0.014 | 0.022 | 0.056 | -0.02 | -0.066 |
| SRFBP1 (UniProt Q8NEF9) | 0.011 | -0.14 | – | 0.048 | -0.013 |
| SUPT5H isoform 2 (UniProt O00267) | – | – | -0.015 | – | – |
| SUN1 isoform 9 (UniProt O94901) | – | -0.114 | 0.013 | 0.109 | 0.018 |
| SLC6A6 (UniProt P31641) | -0.002 | 0.065 | 0.039 | 0.018 | 0.035 |
| SLC27A4 (UniProt Q6P1M0) | -0.018 | 0.095 | 0.037 | -0.027 | -0.019 |
